Nrf2 activator = qHTS of Nrf2 Activators; 410,000 tested, 0.31% active; Potency, µM (titrated, usually from 46.1 µM), without a hit: top-dose activation, actives largely listed as activators; AREc32 ARE-luciferase reporter (MCF7-derived line), luminescence, 24 h; further: potency means the concentration at half of the fitted maximal effect; % of control where 0% means no effect; nearly all actives have a fitted effect of over 65% in size
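Each well held 1000 AREc32 cells, which were incubated with compound for 24 hr at 37 deg C after overnight attachment, and ARE reporter activity was quantified by firefly luciferase luminescence.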
A549 tox = Nrf2 qHTS screen for inhibitors: counterscreen for cytotoxicity; 390,000 tested, 0.16% active; Potency, µM (highest dose often 46 µM), for the others: top-dose activity change, negative = cytotoxicity, usual class: inhibitors; AID 504648, 2011; A549 ARE-Fluc cells, CellTiter-Fluor viability, 18-24 h; further: potency means the concentration at half of the fitted maximal effect; on the % scale 0 is the no-effect control and ±100 the full control effect
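A549 ARE-Fluc cells in 5% FBS OPTI-MEM, 5000 cells/well, rested 2 h then exposed to compounds in concentration-response for 18-24 h at 37 °C. Viability by CellTiter-Fluor fluorescence (Ex 405/Em 525) after 30 min; luciferase luminescence (BugLite, 15 min, RT) read afterwards.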
PI4K2A inh = qHTS for small molecular inhibitors of PI4K2A; Phosphatidylinositol 4-kinase type 2-alpha (Homo sapiens), Q9BTU6; purified PI4K2A, ADP-Glo luminescence, 1 h; stronger effect = lower value; activity change, negative = inhibition, % at 76.9 µM; 420,000 tested, 0.13% active; in the data active means activity change below about -50%; inconclusive means mostly about -30% to -49%;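 further: -100% = wells without enzyme as full effect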
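PI4K2A activity was measured by ADP-Glo luminescence: enzyme (4 ug/mL stock) and phosphatidylinositol (1.2 mM stock) in Tris pH 7.5/MgCl2/EGTA/Triton X-100 buffer were reacted with ATP (300 microM stock) for one hour at ambient temperature.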
miR-21 reporter = qHTS Assay for Modulators of miRNAs and/orActivators of miR-21. HeLa miR-21 FLuc reporter, luciferase, 48 h. Potency, µM (doses to about 38.3 µM), inactives show at the top dose activity change, positive = activation, actives largely listed as activators. AID 2288, 2010. 340,000 tested, under 10 active;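 further: % of control where 0% means no effect; miR-21 action dims this reporter so a rising signal means less miR-21 action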
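Using DMEM plus 10% FBS, HeLa miR-21-FLuc cells are incubated with test compounds (final up to about 40uM) for 48 hours; firefly luciferase signal is then imaged following reagent-mediated lysis.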
GALK inh = qHTS Assay for Inhibitors of Human Galactokinase (GALK); P51570; 270,000 tested, 0.007% active; Potency, µM (series often up to 57.5 µM), for the others: at the highest dose activity change, negative = inhibition, actives largely listed as inhibitors; Purified GALK, Kinase-Glo residual ATP luminescence; AID 1868, 2009; further: potency means the concentration at half of the fitted maximal effect; on the % scale 0 is the no-effect control and ±100 the full control effect
Target sequence (P51570 whole entry, looked up): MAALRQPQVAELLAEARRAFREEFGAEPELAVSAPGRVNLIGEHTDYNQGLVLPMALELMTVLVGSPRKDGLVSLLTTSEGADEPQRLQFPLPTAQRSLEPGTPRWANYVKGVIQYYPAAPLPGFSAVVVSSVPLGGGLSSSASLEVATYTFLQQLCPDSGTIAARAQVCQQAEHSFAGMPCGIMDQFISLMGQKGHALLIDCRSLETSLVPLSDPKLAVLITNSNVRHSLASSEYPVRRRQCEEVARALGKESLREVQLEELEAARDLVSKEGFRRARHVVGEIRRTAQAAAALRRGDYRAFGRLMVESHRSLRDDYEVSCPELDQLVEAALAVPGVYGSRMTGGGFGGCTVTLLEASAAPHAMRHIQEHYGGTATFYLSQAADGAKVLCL
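GALK at 5 nM final was combined with compound, 35 uM ATP and 100 uM galactose in HEPES pH8.0 with MgCl2 and DTT. The reaction ran one hour at room temperature before luminescent ATP detection.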
Nrf2 inh = Nrf2 qHTS screen for inhibitors | A549 ARE-Fluc reporter, luciferase luminescence, 18-24 h | Potency, µM (top dose mostly 46 µM), without a hit: at the highest dose activity change, negative = inhibition, hits mostly inhibitors | 360,000 tested, 2.1% active | AID 504444, 2011; further: potency means the concentration at half of the fitted maximal effect; on the % scale 0 is the no-effect control and ±100 the full control effect; nearly all actives have a fitted effect of over 60% in size
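A549 ARE_Fluc cells, 5000/well, 5% FBS OPTI-MEM; compounds in dose-response, 18-24 h at 37 °C/5% CO2; CellTiter-Fluor viability read (Ex 405/Em 525), then BugLite luciferase luminescence = Nrf2 activity.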
* marks the source's active call; other numbers are inactive results. Sampled rows, rich in hits. Any-hit rate of the full collection: about 2.2%. Unless noted, the call rests on the fitted dose curve; in most records, active means well fitted curve in the direction sought with a large enough effect; inconclusive means small, poorly fitted or top-dose-only effect, or another doubt; inactive means no such curve, though single readings can be large; an effect the other way counts as inactive or inconclusive.

For N#Cc1c(N)nc(SCc2ccccc2)c(C#N)c1-c1ccco1 the results were Nrf2 activator 2.6%, A549 tox inconclusive, PI4K2A inh -1.8, miR-21 reporter -36.5%, GALK inh -1.4% and Nrf2 inh 11.6µM*.
COc1ccc2[nH]cc(C(C)c3c[nH]c4ccccc34)c2c1 (stereo not drawn) was read as PI4K2A inh -13.8.
N#Cc1c(N)nc(SCC(=O)OCc2ccccc2)c(C#N)c1-c1ccco1 was read as Nrf2 activator 8.0%, A549 tox 9.7%, PI4K2A inh -4.2, miR-21 reporter -3.5%, GALK inh 0.6% and Nrf2 inh -10.4%.
Screening CCOc1ccc(OCC)c(NC(=O)CSc2nc3c(c(=O)n(C)c(=O)n3C)n2C(C)C)c1 returned Nrf2 activator 4.2%, A549 tox -9.4%, PI4K2A inh -1.9, miR-21 reporter 5.5%, GALK inh 2.3% and Nrf2 inh 16.4µM*.
`COc1ccccc1N1CCN(S(=O)(=O)c2ccc3nc(-c4ccccc4)[nH]c3c2)CC1` gave Nrf2 activator 3.0%, A549 tox -11.9%, PI4K2A inh -1.8, miR-21 reporter 14.2% and Nrf2 inh 23.1µM*.
For OC[C@H]1OC(O)[C@H](O)[C@@H](O)[C@H]1O (stereo partly drawn) the results were Nrf2 activator -0.7%, A549 tox -9.2%, PI4K2A inh -0.2 and Nrf2 inh -5.0%.
Screening O=C1CN(C(=O)c2ccc(Br)o2)C(c2ccc(F)cc2)c2cc(F)ccc2N1 (stereo not drawn) returned Nrf2 activator 2.0%, A549 tox -19.1%, PI4K2A inh -1.3, miR-21 reporter 6.5%, GALK inh -2.1% and Nrf2 inh 16.4µM*.
`Cc1cc2c(s1)c1cnn(Cc3ccc(F)cc3Cl)c(=O)c1n2C` gave A549 tox 0.5% and Nrf2 inh 4.0%.
For Cc1nnsc1C(=O)N/N=C/c1c(F)cccc1Cl the results were Nrf2 activator -0.3%, A549 tox -10.9%, PI4K2A inh 0.5, miR-21 reporter -1.5%, GALK inh 0.1% and Nrf2 inh 0.5%.
Screening CC(C)(C)CCN1C[C@@H]2C(CNC(=O)c3cc(Cl)cc(Cl)c3)[C@@H]2C1 (stereo partly drawn) returned PI4K2A inh 5.3.
`Cc1ccc(OCC(=O)Nc2ccncc2)cc1` gave Nrf2 activator -0.7%, A549 tox 4.1%, PI4K2A inh 2.1, miR-21 reporter -6.1%, GALK inh 0.0% and Nrf2 inh inconclusive.
CC1CCC2(CC1)CCC2NCc1ccc(Br)cc1 (stereo not drawn) was read as PI4K2A inh -5.6.
For CN1CCOc2cc(S(=O)(=O)N3CCN(c4nc(-c5cccs5)nc5ccccc45)CC3)ccc21 the results were A549 tox 2.7% and Nrf2 inh 2.2%.
Screening COc1ccc(CN(CCN2CCOCC2)C(=O)c2cc(F)ccc2C)cc1OC returned PI4K2A inh -1.0.
`COc1ccc(-c2ccc(C)cc2)cc1[C@H]1[C@@H]2C=CCC[C@@]2(C)C(=O)N1Cc1ccccc1` gave Nrf2 activator 4.6%, A549 tox -4.2%, PI4K2A inh -3.0, miR-21 reporter 24.4%, GALK inh -0.3% and Nrf2 inh inconclusive.
`Cc1nc2sc(-c3ccccc3)cc2c(=O)n1N` gave Nrf2 activator -1.9%, A549 tox -0.8%, PI4K2A inh -51.7*, miR-21 reporter -19.2%, GALK inh 27.1% and Nrf2 inh inconclusive.
O=C(/C=C/c1c(F)cccc1Cl)c1ccc(O)cc1 was read as Nrf2 activator 12.6µM*, A549 tox -3.4%, PI4K2A inh 2.8, miR-21 reporter -5.1%, GALK inh -4.0% and Nrf2 inh -15.2%.
`CCn1c(SCc2nc(-c3ccc(OC)c(OC)c3)no2)nnc1-c1cccs1` gave Nrf2 activator 4.1%, A549 tox -14.2%, PI4K2A inh -1.1, miR-21 reporter 12.9%, GALK inh 1.7% and Nrf2 inh 20.6µM*.
Screening COc1ccc2c(c1)CCCN2C(=O)C1CCCN(S(=O)(=O)c2ccc(C)c(C)c2)C1 (stereo not drawn) returned PI4K2A inh 0.6.
For Cn1c2ccccc2c(=O)c2ccc(NCc3ccc4c(c3)OCO4)cc21 the results were Nrf2 activator 6.8%, A549 tox -31.1%, PI4K2A inh 3.8 and Nrf2 inh 25.9µM*.
`Cc1ccc(C(=O)Nc2cccc(C(F)(F)F)c2)cc1Nc1ccccn1` gave Nrf2 activator 2.3%, A549 tox inconclusive, PI4K2A inh -0.4, miR-21 reporter 14.8%, GALK inh 2.5% and Nrf2 inh 20.6µM*.
Screening COc1cc(-c2ccc3ncnc(NCc4cccs4)c3c2)cc(OC)c1OC returned A549 tox -7.8% and Nrf2 inh -17.2%.
For Cc1oc(-c2cccc(Cl)c2)nc1Cn1c(SCc2ccc(F)cc2)nc2cccnc21 the results were Nrf2 activator 0.3%, A549 tox -21.9%, PI4K2A inh -4.1, miR-21 reporter -7.8% and Nrf2 inh 18.4µM*.
CC(C)(C)OC(=O)n1cc(-c2ccccc2)c2c(-c3ccccc3)c(O)ccc21 was read as PI4K2A inh -0.4.
CCC(C)(C)n1nnnc1CN1CCN(c2nc3cc(OC)ccc3cc2C#N)CC1 was read as Nrf2 activator -0.1%, A549 tox -13.5%, PI4K2A inh 3.3, miR-21 reporter -4.3%, GALK inh 8.1% and Nrf2 inh 18.4µM*.
For CCC(C(=O)NCCC(C)C)n1ccc2cc(S(=O)(=O)N3CCCCC3)ccc21 (stereo not drawn) the results were Nrf2 activator 0.4%, A549 tox -18.9%, PI4K2A inh -4.3, miR-21 reporter 28.6%, GALK inh -6.4% and Nrf2 inh 13µM*.

Compound activity as filed in PubChem.
